Test results from PubChem BioAssay AID652016 (National Center for Advancing Translational Sciences (NCATS), 2013).
Records with an inconclusive call do not appear. Values without a mark were called inactive. The source made the active and inactive calls. Calls come from the whole dose curve; as a rule, active = well fitted inhibition curve with a large enough effect; inconclusive = small, poorly fitted or top-dose-only effect; inactive = flat fitted curve, though single readings scatter.

Biological target: Luciferin 4-monooxygenase (Photinus pyralis) (UniProt P08659)
Test: qHTS Assay for Inhibitors of Firefly Luciferase from the GSK Published Protein Kinase Inhibitor Set
Conditions: purified firefly luciferase, luminescence inhibition; series mostly up to 57.5 µM; activity change, negative = inhibition: at the top concentration
Outline: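 Enzyme-level luminescence assay: compounds titrated (about 60uM down to 300pM) into substrate buffer (10uM ATP, 10uM D-luciferin, pH 7.5 Tris acetate with Mg, Tween-20, BSA), then 10nM firefly luciferase added; read after ~5 min.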
% is set by controls: 0 for no effect and ±100 for the full control effect; potency is the fitted concentration of half-maximal effect.

Luciferin 4-monooxygenase (Photinus pyralis), sequence (P08659 whole entry, looked up): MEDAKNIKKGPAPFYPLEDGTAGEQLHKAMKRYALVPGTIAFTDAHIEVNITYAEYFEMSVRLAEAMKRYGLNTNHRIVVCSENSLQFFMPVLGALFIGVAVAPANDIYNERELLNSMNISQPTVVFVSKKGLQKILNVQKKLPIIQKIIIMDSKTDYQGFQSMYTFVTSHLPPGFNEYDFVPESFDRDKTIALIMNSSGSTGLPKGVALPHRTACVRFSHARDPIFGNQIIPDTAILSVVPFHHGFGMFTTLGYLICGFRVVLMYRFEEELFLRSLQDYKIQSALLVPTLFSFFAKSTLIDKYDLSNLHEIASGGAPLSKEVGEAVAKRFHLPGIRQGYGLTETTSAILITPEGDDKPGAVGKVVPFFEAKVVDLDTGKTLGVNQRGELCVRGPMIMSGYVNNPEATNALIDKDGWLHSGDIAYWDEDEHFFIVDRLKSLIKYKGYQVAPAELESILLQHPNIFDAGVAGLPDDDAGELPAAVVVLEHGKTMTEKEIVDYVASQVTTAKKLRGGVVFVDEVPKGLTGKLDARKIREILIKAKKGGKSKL

Row | Structure (SMILES) | activity change, negative = inhibition [%] | Potency
1 | COc1cc(Nc2ncc(-c3ccccc3)o2)cc(OC)c1OC | -14.6 | 
2 | CCn1c(-c2nonc2N)nc2c(C#CC(C)(C)O)ncc(OCC3CCCN3)c21 (stereo not drawn) | -25.6 | 
3 | CCN1CCC(C(=O)Nc2n[nH]c3nnc(-c4cccc(F)c4F)cc23)CC1 | -1.28 | 
4 | COc1cc(Nc2ncc3c(C)nc(-c4cccc(Oc5ccccc5)c4)n3n2)cc(OC)c1OC | 0.978 | 
5 | Fc1cccc(COc2ccc(Nc3ncnc4sc(-c5cccs5)cc34)cc2Cl)c1 | -18.1 | 
6 | O=C1NC(=O)C(c2ccccc2Cl)=C1Nc1cccc(O)c1 | -8.83 | 
7 | c1ccc(Nc2ncc(-c3ccccc3)o2)cc1 |  | 0.259 µM (active)
8 | O=S(=O)(CCOCc1ccc(-c2ccc3ncnc(Nc4ccc(OCc5cccc(F)c5)c(Cl)c4)c3c2)o1)c1ccccc1 | 6.47 | 
9 | COC(=O)Nc1nc2ccc(Oc3ccc(NC(=O)Nc4cccc(C(=O)O)c4)cc3)cc2[nH]1 |  | 0.116 µM (active)
10 | Nc1nccc(-c2c(-c3ccc(F)cc3)ncn2C2CCC(O)CC2)n1 (stereo not drawn) | 0.209 | 
11 | Fc1ccc(Oc2nccc(-c3c(-c4ccc(F)cc4)ncn3C3CCNCC3)n2)cc1 | 5.77 | 
12 | COc1ccc(C2=C(N3CCc4ccccc43)C(=O)NC2=O)cc1 | -13.5 | 
13 | CCn1c(-c2nonc2N)nc2ccccc21 | 2.35 | 
14 | CCc1ccc(Oc2nccc(-c3c(-c4ccc(F)cc4)ncn3C3CCNCC3)n2)cc1 | 0.977 | 
15 | Cc1cc(-c2ccccn2)cc(C)c1C=Cc1cncc(-c2nn[nH]n2)c1 | -18.8 | 
16 | COc1cc2ncn(-c3cc(OCc4ccccc4C(F)(F)F)c(C(=O)N(C)C)s3)c2cc1OC | 6.24 | 
17 | Fc1ccc(-c2nc3n(c2-c2ccncc2)CCS3)cc1 | -5.01 | 

Row | Structure (SMILES) | activity change, negative = inhibition [%] | Potency
18 | CCn1c(-c2nonc2N)nc2c(C#CCN)ncc(OCCCN)c21 | 2.26 | 
19 | CCn1c(-c2nonc2N)nc2c(C#CC(C)(C)O)ncc(OC3CCNCC3)c21 | -0.275 | 
20 | Fc1ccc(-c2c(-c3ccncc3)nc3n2CCS3)cc1 | -5.47 | 
21 | COc1ccc(-c2coc3ncnc(N)c23)cc1 | 0.905 | 
22 | NS(=O)(=O)c1ccc(N=Nc2c(O)[nH]c3ccc(C(=O)NCCCn4ccnc4)cc23)cc1 | 7.5 | 
23 | COc1cc(Nc2ncc3c(C)nc(-c4cccc(C(F)(F)F)c4)n3n2)cc(OC)c1OC | -1.91 | 
24 | COc1ccc(-c2nn3ncccc3c2-c2ccnc(Nc3cccc(C(F)(F)F)c3)n2)cc1 | -0.544 | 
25 | CC(=O)Nc1cccc(C#Cc2cncnc2Nc2ccc(OCc3cccc(F)c3)c(Cl)c2)c1 | -10.2 | 
26 | OCCCNc1nccc(-c2c(-c3ccc(F)cc3)nn3cc(C(F)(F)F)ccc23)n1 |  | 32.6 µM (active)
27 | CCn1c(-c2nonc2N)nc2cncc(C(=O)N3CCNCC3)c21 | 4.9 | 
28 | CS(=O)(=O)CCN(CC#N)Cc1ccc(-c2ccc3ncnc(Nc4ccc(OCc5cccc(F)c5)c(Cl)c4)c3c2)o1 | 8.94 | 
29 | Cc1cccc(-c2[nH]ncc2-c2ccc3ncccc3n2)n1 | 13.3 | 
30 | COc1ccc(-c2nn3ncccc3c2-c2ccnc(Nc3ccc4c(c3)OCCO4)n2)cc1 | -11 | 
31 | Nc1nc(-c2ccccn2)c(-c2ccc3ncccc3n2)s1 |  | 32.6 µM (active)
32 | NC(=O)c1cc(-c2ccc(F)cc2)cc(-c2ccncc2)c1N | 0.778 | 
33 | CN(C)c1ccc2[nH]c(O)c(C=Nc3ccc(S(N)(=O)=O)cc3)c2c1 | -13.5 | 
